{"source": "PubChem BioAssay (NCATS)", "note": "Records with an inconclusive call do not appear. Active and inactive are the calls of the source. Calls come from the whole dose curve; as a rule, active = well fitted inhibition curve with a large enough effect; inconclusive = small, poorly fitted or top-dose-only effect; inactive = no such curve, though single readings can be large or run the other way. Potency is the fitted concentration of half-maximal effect.", "data": [{"molecular_target": "N-terminal Xaa-Pro-Lys N-methyltransferase 1 (Homo sapiens) (UniProt Q9BV86)", "sequence (Q9BV86 whole entry, looked up)": "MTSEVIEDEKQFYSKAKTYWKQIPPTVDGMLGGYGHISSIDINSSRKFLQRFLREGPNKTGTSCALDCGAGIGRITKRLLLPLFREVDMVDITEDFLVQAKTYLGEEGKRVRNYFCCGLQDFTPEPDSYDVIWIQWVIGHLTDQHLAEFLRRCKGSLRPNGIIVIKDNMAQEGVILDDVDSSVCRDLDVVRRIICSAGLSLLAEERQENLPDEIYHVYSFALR", "assay": "qHTS Assay for Inhibitors of N-terminal methyltransferase 1 (NTMT1): LOPAC validation of the NTMT1 SAHH-coupled ThioGlo3 Assay (AID 1347143);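 note: SAH from peptide methylation measured as thiol fluorescence via SAHH coupling and ThioGlo3; nearly all actives have a fitted effect of over 70% in size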; for activity change, negative = inhibition: % is set by controls: 0 for no effect and ±100 for the full control effect", "conditions": "recombinant NTMT1, SAHH-coupled ThioGlo3 fluorescence; series mostly up to 114 µM; activity change, negative = inhibition: at the top concentration", "procedure,_shortened": "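In this qHTS pilot against the LOPAC set, 125nM NTMT1 met compounds tested at multiple concentrations, and fluorescence was normalized to background.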", "values": [{"smiles": "CC(C)(C(=O)O)c1ccc(C(O)CCCN2CCC(C(O)(c3ccccc3)c3ccccc3)CC2)cc1", "note": "(stereo not given)", "activity change, negative = inhibition": "-11.8% (inactive)"}, {"smiles": "CCN(CC)CCCC(C)Nc1c2ccc(Cl)cc2nc2ccc(OC)cc12", "note": "(stereo not given)", "Potency": "39.8 µM (active)"}, {"smiles": "C[C@H]1O[C@@H](n2cc(F)c(=O)[nH]c2=O)[C@H](O)[C@@H]1O", "activity change, negative = inhibition": "-9.72% (inactive)"}, {"smiles": "CC(C(O)c1ccc(O)cc1)N1CCC(Cc2ccccc2)CC1", "note": "(stereo not given)", "activity change, negative = inhibition": "-17.3% (inactive)"}, {"smiles": "CC(CN(C)C)CN1c2ccccc2CCc2ccccc21", "note": "(stereo not given)", "activity change, negative = inhibition": "-25.1% (inactive)"}, {"smiles": "CCCn1cnc2c1c(=O)n(CCCCC(C)=O)c(=O)n2C", "activity change, negative = inhibition": "-10.9% (inactive)"}, {"smiles": "C[C@](N)(Cc1ccc(O)cc1)C(=O)O", "activity change, negative = inhibition": "-13.7% (inactive)"}, {"smiles": "CC[N+](CC)(CC)CCOc1ccc(/C=C/c2ccccc2)cc1", "Potency": "39.8 µM (active)"}, {"smiles": "NC1[C@H]2CN(c3nc4c(cc3F)c(=O)c(C(=O)O)cn4-c3ccc(F)cc3F)C[C@@H]12", "note": "(stereo not given in full)", "Potency": "50.1 µM (active)"}, {"smiles": "Nc1cc(=O)[nH]c(N)n1", "activity change, negative = inhibition": "-20.9% (inactive)"}, {"smiles": "CSc1ccc2c(c1)N(CCC1CCCCN1C)c1ccccc1S2", "note": "(stereo not given)", "Potency": "44.7 µM (active)"}]}, {"system": "Zika virus NS2B-NS3 protease (unlinked)", "assay": "Optimization of GU AMC qHTS for Zika virus inhibitors: Unlinked NS2B-NS3 protease assay (AID 1347151); note: nearly all actives have a fitted effect of over 80% in size;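 for activity change, negative = inhibition: 0% = no-inhibitor control and -100% = no-enzyme control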", "conditions": "recombinant ZIKV NS2B-NS3 protease, fluorogenic AMC substrate; series mostly up to 52.5 µM; activity change, negative = inhibition: at the top concentration", "procedure,_shortened": "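Fluorescence read-out (340 nm ex / 450 nm em) of AMC peptide cleavage, taken immediately and after 15 min at room temperature (~20% conversion). Enzyme was the unlinked NS2B–NS3 complex at 25 nM in Tris pH 8.0 buffer.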", "values": [{"smiles": "O=C1N=C(O)CN1/N=C/c1ccc(-c2ccc([N+](=O)[O-])cc2)o1", "activity change, negative = inhibition": "-13.2% (inactive)"}, {"smiles": "CCN(CC)CCNC(=O)c1cc(Cl)c(N)cc1OC", "activity change, negative = inhibition": "-6.12% (inactive)"}, {"smiles": "NC(=O)c1ncn([C@@H]2O[C@H](CO)[C@@H](O)[C@H]2O)n1", "activity change, negative = inhibition": "2.41% (inactive)"}, {"smiles": "CC(C)c1c(C(=O)Nc2ccccc2)c(-c2ccccc2)c(-c2ccc(F)cc2)n1CC[C@@H](O)C[C@@H](O)CC(=O)O", "activity change, negative = inhibition": "39.5% (inactive)"}, {"smiles": "CNCC(O)c1ccc(O)c(O)c1", "note": "(stereo not given)", "activity change, negative = inhibition": "12.5% (inactive)"}, {"smiles": "CN(C)CC[C@@H](c1ccc(Cl)cc1)c1ccccn1", "activity change, negative = inhibition": "1.9% (inactive)"}, {"smiles": "COCCOC(=O)C1=C(C)NC(C)=C(C(=O)OC/C=C/c2ccccc2)C1c1cccc([N+](=O)[O-])c1", "note": "(stereo not given)", "activity change, negative = inhibition": "0.334% (inactive)"}, {"smiles": "C[C@]12CC[C@@H]3c4ccc(O)cc4CC[C@H]3[C@@H]1CCC2=O", "activity change, negative = inhibition": "4.26% (inactive)"}, {"smiles": "N=c1c[n+](N2CCOCC2)[n-]o1", "activity change, negative = inhibition": "-3.82% (inactive)"}, {"smiles": "OCc1cc(C(O)CNCCCCCCOCCCCc2ccccc2)ccc1O", "note": "(stereo not given)", "Potency": "26.7 µM (active)"}, {"smiles": "CC(C)C(=O)c1c(C(C)C)nn2ccccc12", "activity change, negative = inhibition": "0.185% (inactive)"}, {"smiles": "Cc1cc(N)c2ccccc2[n+]1CCCCCCCCCC[n+]1c(C)cc(N)c2ccccc21", "Potency": "23.8 µM (active)"}, {"smiles": "CC1=C(CC(=O)O)c2cc(F)ccc2/C1=C\\c1ccc(S(C)(=O)=O)cc1", "activity change, negative = inhibition": "-8.33% (inactive)"}, {"smiles": "COC(=O)C1=C(C)NC(C)=C(C(=O)OC)C1c1ccccc1[N+](=O)[O-]", "activity change, negative = inhibition": "-7.22% (inactive)"}, {"smiles": "CC(C)(C(=O)O)c1ccc(C(O)CCCN2CCC(C(O)(c3ccccc3)c3ccccc3)CC2)cc1", "note": "(stereo not given)", "activity change, negative = inhibition": "-2.76% (inactive)"}, {"smiles": "CCN(CC)CCCC(C)Nc1c2ccc(Cl)cc2nc2ccc(OC)cc12", "note": "(stereo not given)", "Potency": "23.8 µM (active)"}, {"smiles": "C[C@H]1O[C@@H](n2cc(F)c(=O)[nH]c2=O)[C@H](O)[C@@H]1O", "activity change, negative = inhibition": "2.19% (inactive)"}, {"smiles": "CC(C(O)c1ccc(O)cc1)N1CCC(Cc2ccccc2)CC1", "note": "(stereo not given)", "activity change, negative = inhibition": "7.83% (inactive)"}, {"smiles": "CC(CN(C)C)CN1c2ccccc2CCc2ccccc21", "note": "(stereo not given)", "activity change, negative = inhibition": "3.17% (inactive)"}, {"smiles": "CCCn1cnc2c1c(=O)n(CCCCC(C)=O)c(=O)n2C", "activity change, negative = inhibition": "-12% (inactive)"}, {"smiles": "C[C@](N)(Cc1ccc(O)cc1)C(=O)O", "activity change, negative = inhibition": "3.54% (inactive)"}, {"smiles": "NC1[C@H]2CN(c3nc4c(cc3F)c(=O)c(C(=O)O)cn4-c3ccc(F)cc3F)C[C@@H]12", "note": "(stereo not given in full)", "Potency": "23.8 µM (active)"}, {"smiles": "Nc1cc(=O)[nH]c(N)n1", "activity change, negative = inhibition": "1.68% (inactive)"}, {"smiles": "CSc1ccc2c(c1)N(CCC1CCCCN1C)c1ccccc1S2", "note": "(stereo not given)", "activity change, negative = inhibition": "8.63% (inactive)"}]}]}
